In the library only some 11% were active in any assay of this set; here they are far more common.
HCV inhibitor = blocks hepatitis C virus. Huh7.5.1 HCVcc-Cre infection, luciferase reporter, 44 h. Potency, µM (doses to about 41.8 µM), inactives show at the top dose activity change, negative = inhibition, actives largely listed as inhibitors. 340,000 compounds, 3.4% hits. AID 651820
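Antiviral activity was scored by luciferase reporter output from cells infected with HCVcc-Cre (~0.5 moi) in presence of compound, 44 h infection period, cells seeded 1,000/well 4 h prior.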
Pf growth 48h = P. falciparum growth inhibition at 48 hours (one generation); P. falciparum luciferase growth in erythrocytes, 48 h; Potency, µM (series often up to 28.7 µM), for the others: at the highest dose activity change, negative = inhibition, actives largely listed as inhibitors; 310,000 compounds, 5.9% hits; AID 504832
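Firefly luciferase activity from engineered P. falciparum reports growth; inhibitors lower the luminescent signal. Cultures contained 2% hematocrit erythrocytes at 0.1% final parasitemia.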
Pf growth 96h = P. falciparum growth inhibition at 96 hours; P. falciparum luciferase reporter growth, 96 h; Potency, µM (series often up to 28.7 µM), for the others: at the top dose activity change, negative = inhibition, most hits filed as inhibitors; 320,000 compounds, 6.9% hits; AID 504834
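Two parasite generations (96 h, 37 C, 5% CO2) of compound exposure in infected erythrocytes (0.05% parasitemia, 2% hematocrit). Luciferase-reporter P. falciparum; decreased luminescence indicates inhibited growth, aimed at apicoplast-acting delayed death.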
AMA1-RON2 inh = inhibitors of Plasmodium falciparum AMA1-RON2 interaction | AlphaScreen AMA1-biotinylated RON2 peptide binding | Potency, µM (series often up to 58.2 µM), for the others: at the top dose activity change, negative = inhibition, hits mostly inhibitors | 360,000 compounds, 0.2% hits | AID 720542;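 also: 0% = vehicle wells and -100% = peptide control; nearly all actives have a fitted effect of over 45% in size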
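AMA1 (3D7) with his tag at 25 nM final met compounds first, then biotinylated RON2 peptide at 25 nM; detection used donor plus acceptor beads, 10 µg/mL apiece, read by AlphaScreen after 30 min at room temperature.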
An asterisk follows results filed as active; ? = inconclusive; . = no result given; [ ] = another dose, or the depositor's remark. Calls follow the shape of the dose curve; as a rule, active = well fitted curve in the direction sought with a large enough effect; inconclusive = small, poorly fitted or top-dose-only effect, or another doubt; inactive = no such curve, though single readings can be large; an effect the other way counts as inactive or inconclusive. Unless noted, % is scaled to controls: 0 for no effect and ±100 for the full control effect; potency is read from the fitted curve at half-maximal effect.

SMILES	HCV inhibitor	Pf growth 48h	Pf growth 96h	AMA1-RON2 inh
CN(Cc1ccccc1)CC(O)COc1ccc(CNCCc2cccnc2)cc1 (stereo not drawn)	?	5.2µM*	1%	5%
CCOc1ccccc1NC(=O)CSc1nnc(Cc2cccn2C)n1-c1ccc(F)cc1	?	5.9µM*	-26%	-7%
[O-]/C(=C(\C(=S)Nc1ccc(Cl)cc1)[n+]1ccccc1)c1ccc(OC(F)F)cc1	11µM*	10µM*	-5%	58%
CCS(=O)(=O)NC(C)C(c1cccs1)N1CCN(c2ccc(OC)cc2)CC1 (stereo not drawn)	-22%	0%	7%	-29%
CN(C)c1ccc(CNS(=O)(=O)c2csc(C(N)=O)c2)cc1	-23%	-23%	-6%	2%
COc1ccc(NC(=O)c2cccc(S(=O)(=O)NCc3ccco3)c2)c(OC)c1	?	-1%	47%	-20%
N#CC12CCCCC1CC1CCCCC1(C#N)N2N (stereo not drawn)	-2%	13µM*	?	-2%
COc1ccc(C(=O)N/N=C/c2ccc(OC)c(CN3CCCc4ccccc43)c2)cc1	6.3µM*	1.2µM*	18%	?
N#Cc1ccccc1NC(=O)COc1ccc2c(c1)OCO2	14%	121%	8.3µM*	-13%
CCCc1cc(C(=O)Nc2ccc(C(=O)c3ccccc3)cc2)n(C)n1	16µM*	?	?	12%
N#Cc1ccccc1S(=O)(=O)N1CCC(C(=O)NCc2ccccc2CN2CCCC2)CC1	-10%	?	6.6µM*	1%
O=[N+]([O-])c1cccc(COc2ccccc2CN2CCCC2)c1	?	.	.	2%
COc1ccc(NC(C)=O)cc1NC(C)C(=O)Nc1cc(C(F)(F)F)ccc1N1CCOCC1 (stereo not drawn)	?	3.7µM*	?	-6%
Cc1cc(Oc2cc(NN3CCCCC3)c([N+](=O)[O-])cc2[N+](=O)[O-])c(C(=O)c2ccccc2)cc1Cl	-27%	?	8.3µM*	?
Cc1ccc(NC(=O)CN(C)C(=O)COC(=O)c2ccc(Cl)cc2O)cc1	6%	-21%	31%	4%
CN1CCN(c2ccc(S(=O)(=O)N3CCCCC3)cc2NC(=O)/C=C/c2ccc(Cl)c([N+](=O)[O-])c2)CC1	?	2.9µM*	5.9µM*	-15%
O=C(O)CN1C(=O)/C(=C\c2cccc(OCc3ccccc3)c2)SC1=S	4%	14%	15µM*	-4%
CCCCC(=O)OCC(=O)[C@]1(O)Cc2c(O)c3c(c(O)c2[C@H](OC2CC(NC(=O)C(F)(F)F)C(O)C(C)O2)C1)C(=O)c1c(OC)cccc1C3=O (stereo partly drawn)	.	3.4µM*	2.4µM*	.
CCn1cc([N+](=O)[O-])nc1C	11%	-2%	16%	29%
CC1=C(C#N)C(C(F)(F)F)(C(F)(F)F)N=C(c2ccco2)N1	-14%	-6%	8.3µM*	3%
CN1CCN(C(=O)CCCN2C(=O)/C(=C/c3ccccc3)SC2=S)CC1	-10%	?	?	-8%
COc1cc(SC)ccc1C(=O)Nc1ccccn1	?	190%	395%	-14%
C/C(=N\NC(=O)c1ccc(Cl)cc1)c1ccc2[nH]ccc2c1	18%	16%	?	79%
CC(C)c1[nH]nc2c1C(c1ccco1)C(C#N)=C(N)O2 (stereo not drawn)	17%	4%	30%	-9%
CC1CC(C)(C)CC2(C1)NC(=O)N(CC(=O)Nc1c(F)cccc1F)C2=O (stereo not drawn)	4%	-12%	-17%	-7%
SMILES	HCV inhibitor	Pf growth 48h	Pf growth 96h	AMA1-RON2 inh
COc1ccc(CCNC(=S)N2CCC(C(=O)c3ccc(F)cc3)CC2)cc1OC	0.5µM*	?	10%	-5%
CC(C)C(=O)Nc1ccc(-c2nc3ccccc3c(=O)o2)cc1	-6%	26%	12%	3%
COCCOCC(O)CN1CCN(c2ccc(C)cc2)CC1 (stereo not drawn)	8%	-6%	?	14µM*
COc1ccc(-c2cc(C(=O)Nc3cc(C)ccc3O)no2)cc1	?	-17%	3.3µM*	-2%
O=S(=O)(Nc1cccc(Cl)c1)c1ccc(-n2cccn2)cc1	6%	3%	?	3%
COC(=O)c1ccc(C(c2c(C)n(C)n(-c3ccccc3)c2=O)c2c(C)n(C)n(-c3ccccc3)c2=O)cc1	9%	?	6.6µM*	-1%
Cc1cccc(C)c1NC(=O)C(CCc1ccccc1)N1CCC(c2ccccc2)CC1 (stereo not drawn)	.	.	.	-14%
CC(=O)Nc1cccc(C(=O)Nc2cc(C(F)(F)F)ccc2-n2cncn2)c1	.	.	.	-5%
C=C(C)c1cccc(C(C)(C)NC(=O)NCC2CCCO2)c1 (stereo not drawn)	-2%	7.4µM*	96%	8%
Cc1ccc(C(=O)N/C(=C/c2cccs2)C(=O)NCc2ccco2)cc1	19%	-3%	0.52µM*	26%
Cc1cc(C)c2nc(NCCCNC(=S)NCCCN(C)C)c(C#N)cc2c1	11µM*	?	-45%	14%
COc1ccc2c(c1)[nH]c1c(N3CCSCC3)ncnc12	-82%	4.7µM*	6.6µM*	-1%
COc1ccc2cc(C3CC(c4ccco4)=NN3S(=O)(=O)c3ccccc3)c(Cl)nc2c1 (stereo not drawn)	?	?	?	-20%
CCOc1ccccc1Oc1cn[nH]c1-c1ccc(O)cc1O	?	8.3µM*	9.3µM*	44%
O=C(COC(=O)Cc1ccc(Br)cc1)Nc1ccc(Cl)cn1	-2%	.	.	-4%
Cc1cc(C)nc(NC(=NCCc2c[nH]c3ccccc23)NC(=O)Nc2ccc(Cl)c(Cl)c2)n1	?	?	2.1µM*	-8%
COCCNC(=O)/C(C#N)=C/c1c(N2CCN(c3cccc(Cl)c3)CC2)nc2c(C)cccn2c1=O	?	13µM*	?	-5%
O=C(Nc1ccc(F)cc1Cl)c1ccc2c(=O)n3c(nc2c1)CCCCC3	2%	10%	3.7µM*	15%
COc1ccc(CN(CC(=O)NC2CCCC2)C(=O)CCC(=O)Nc2nc(C)cs2)cc1	11%	-25%	-5%	6%
CCc1ccc(NC(=O)COC(=O)CCc2nc3cc(S(=O)(=O)N(CC)CC)ccc3n2C)cc1	7%	0%	0%	9%
Cn1c(NCc2ccco2)nc2c1c(=O)n(Cc1ccc(Cl)cc1)c(=O)n2C	?	9.3µM*	76%	29%
C[n+]1c2n(c3ccccc31)N=C(c1ccc(Br)cc1)CS2	?	?	?	44%
COc1ccc(NC(=S)N(CCCN2CCOCC2)Cc2cn(C)c3ccccc23)cc1	?	?	?	-23%
O=C(Nc1ccccn1)c1ccc2nc(-c3ccccc3)c(-c3ccccc3)nc2c1	.	2%	9%	.

Screening data from PubChem BioAssay.
